High-throughput results (PubChem)
Sampled rows, rich in hits. Any-hit rate of the full collection: about 3.6%.
pS6 MEF inh – inhibitors of mTORC1 signaling in Tsc2-/- p53-/- MEF cells | Tsc2-/- p53-/- MEF, phospho-rpS6 immunofluorescence/PI, 24 h | Potency, µM (top dose mostly 38.3 µM), for inactives: at the highest dose activity change, negative = inhibition, most hits filed as inhibitors | hit rate 0.78% among 44,000;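 note: plate controls were DMSO for no effect and rapamycin for full effect; nearly all actives have a fitted effect of over 50% in size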
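Plate MEFs (Tsc2-/-, p53-/-, empty vector) in DMEM/10% FBS; after 24 h add compound, incubate 24 h at 37 degree Celsius; fix in PFA/TX-100, block, stain phospho-rpS6 and 10 uM PI; scan at 488 nm; report % positive cells.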
SKOV3 invasion – blocks SKOV3ip1 adhesion and invasion in omental model. Potency, µM (series often up to 45.8 µM), inactives show top-dose activity change, negative = inhibition, most hits filed as inhibitors. SKOV3ip1-GFP adhesion/invasion on 3D omental model, fluorescence. hit rate 0.1% among 46,000. AID 1963576;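 note: plate controls were DMSO wells for no effect and tomatine positive control wells for full effect; nearly all actives have a fitted effect of over 65% in size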
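Primary human omental fibroblast/mesothelial 3D culture pre-formed 48 h. SKOV3ip1-GFP cells added with compounds (0.36-46 umol/L), incubated 2 h RT/16 h 37 C, fixed; GFP cells quantified at 488/509 nm.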
HTT-AS act – HTT-AS promoter activation; HEK293 HTT-AS promoter firefly luciferase reporter, 24 h; response scale: percent change from vehicle, -100% = no light; AID 1508624; Potency, µM (titrated, usually from 57.5 µM), for inactives: at the top dose activity change, positive = activation, actives largely listed as activators; hit rate 0.24% among 48,000; note: nearly all actives have a fitted effect of over 55% in size
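Quantitative HTS used concentration series of up to 57.5 uM final on HEK293 luciferase reporter cells, 24 h at 37 degrees C. Readout was Dual-Glo firefly luminescence.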
HTT prom inh – HTT promoter inhibition; HEK293 HTT promoter firefly luciferase reporter, 24 h; Potency, µM (doses to about 57.5 µM), for inactives: top-dose activity change, negative = inhibition, most hits filed as inhibitors; hit rate 0.93% among 48,000; note: nearly all actives have a fitted effect of over 50% in size
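Luminescence was read after Dual-Glo reagent and a 10 min room-temperature incubation. Values were normalized to vehicle (0% activity) and zero RLU (-100% activity). Reporter HEK293 cells had been exposed to compounds (up to 57.5 uM final) for 24 h.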
PMP22 txn – modulators of PMP22 gene transcription in S16 Schwann cells | S16 Pmp22-F2sN Schwann cells, FLuc/NLuc coincidence luminescence, 24 h | AID 1508649 | hit rate 2% among 43,000 | Potency, µM (doses to about 57.5 µM), without a hit: at the highest dose activity change, negative = inhibition, usual class: inhibitors; active = clear falling dose curves in both reporters; inconclusive = both reporters move, but less clearly or upward; inactive = either reporter flat; the % is the NLuc reporter signal; note: % is set by controls: 0 for no effect and ±100 for the full control effect
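S16(c9) Schwann cells with FLuc/NLuc coincidence reporter in the Pmp22 3' UTR; compounds pin-transferred, 24 h at 37C. Dual-luciferase read: FLuc first, then NLuc after Stop&Glo, each 10 min at room temperature.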
S16 F2sN tox – S16 Schwann cell cytotoxicity. S16 Pmp22-F2sN Schwann cells (luciferase reporters placed in the Pmp22 gene) viability, CellTiter-Glo, 24 h. Potency, µM (doses to about 57.5 µM), for the others: at the top dose activity change, negative = cytotoxicity, usual class: cytotoxic. hit rate 0.48% among 43,000. AID 1508642; note: % is set by controls: 0 for no effect and ±100 for the full control effect; nearly all actives have a fitted effect of over 65% in size
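Luminescence from CellTiter-Glo, read by CCD camera after a 15 min room-temperature incubation, served as the viability signal. Reporter Schwann cells (S16 Pmp22-F2sN) had been treated with pin-transferred compounds for 24 h at 37C.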
Active calls of the source: *. Unless noted, calls come from the whole dose curve; as a rule, active = well fitted curve in the direction sought with a large enough effect; inconclusive = small, poorly fitted or top-dose-only effect, or another doubt; inactive = no such curve, though single readings can be large; an effect the other way counts as inactive or inconclusive. Potency is the fitted concentration of half-maximal effect.

How did CCCCCCOC(=O)N=C(N)c1ccc(NCc2nc3cc(C(=O)N(CCC(=O)OCC)c4ccccn4)ccc3n2C)cc1 do in these assays?
SKOV3 invasion: inconclusive; HTT-AS act: -23.8%; HTT prom inh: -19.1%

Results for Cn1c(=O)c2c(nc(N3CCOCC3)n2Cc2ccccc2)n(C)c1=O ?
pS6 MEF inh: -0.1%; SKOV3 invasion: inactive; HTT-AS act: -2.2%; HTT prom inh: -4.9%; PMP22 txn: -6.5%; S16 F2sN tox: 11.4%

How did Fc1ccc(Nc2nc(Nc3ccc(F)cc3)nc(N3CCOCC3)n2)cc1 do in these assays?
pS6 MEF inh: 2.07µM*; SKOV3 invasion: 15.4%; HTT-AS act: -17.2%; HTT prom inh: inconclusive; PMP22 txn: -20.1%; S16 F2sN tox: 4.1%

Results for OCCN(CCO)c1ncnc2c1cnn2-c1ccc(F)cc1 ?
pS6 MEF inh: -20.5%; SKOV3 invasion: 3.1%; HTT-AS act: 7.94µM*; HTT prom inh: 44.5%; PMP22 txn: 4.6%; S16 F2sN tox: 6.9%

Results for CCOc1cccc(C2CC(=O)Nc3cc4c(cc32)OCCO4)c1 (centres undefined) ?
pS6 MEF inh: 20.7µM*; SKOV3 invasion: -18.4%; HTT-AS act: -42.3%; HTT prom inh: inconclusive; PMP22 txn: inconclusive; S16 F2sN tox: inconclusive

How did Cc1ccccc1CS(=O)(=O)c1ncc(Cl)c(C(=O)Nc2nnc(C(C)C)s2)n1 do in these assays?
pS6 MEF inh: 9.27µM*; SKOV3 invasion: inconclusive; HTT-AS act: -95.4%; HTT prom inh: inconclusive; PMP22 txn: 6.96µM*; S16 F2sN tox: inconclusive

What do the screens show for `Cc1ccc(NCc2cc3cc4c(cc3n(CC(=O)Nc3ccc(C)cc3)c2=O)OCCO4)cc1`?
pS6 MEF inh: 4.65µM*; SKOV3 invasion: -12.0%; HTT-AS act: 8.2%; HTT prom inh: 8.3%; PMP22 txn: inconclusive; S16 F2sN tox: inconclusive

Results for Cc1cccc(N2CCN(CCNC(=O)Nc3ccc(Cl)cc3)CC2)c1C ?
pS6 MEF inh: 18.5µM*; SKOV3 invasion: inconclusive; HTT-AS act: -55.2%; HTT prom inh: inconclusive; PMP22 txn: inconclusive; S16 F2sN tox: inconclusive

How did CCOC(=O)c1cnc2ccc(Cl)cc2c1Nc1ccc(N2CCOCC2)cc1 do in these assays?
pS6 MEF inh: -0.3%; SKOV3 invasion: 14.9%; HTT-AS act: -37.8%; HTT prom inh: -31.9%; PMP22 txn: inconclusive; S16 F2sN tox: inconclusive

How did CCOC(=O)c1ccc(NC(=O)c2nc(S(=O)(=O)Cc3ccccc3)ncc2Cl)cc1 do in these assays?
pS6 MEF inh: inconclusive; SKOV3 invasion: inconclusive; HTT-AS act: -96.1%; HTT prom inh: inconclusive; PMP22 txn: 1.89µM*; S16 F2sN tox: 5.01µM*

How did O=C(Nc1cccc(Cl)c1)Nc1ncc(CCNc2ncnc3ccsc23)s1 do in these assays?
SKOV3 invasion: -5.1%; HTT-AS act: -25.6%; HTT prom inh: -6.9%

How did CCOC(=O)c1c(NC(=O)c2ccc(S(=O)(=O)N(CCOC)CCOC)cc2)sc2c1CC(C)(C)NC2(C)C do in these assays?
pS6 MEF inh: 11.7µM*; SKOV3 invasion: inconclusive; HTT-AS act: -10.0%; HTT prom inh: -7.9%; PMP22 txn: -31.5%; S16 F2sN tox: inconclusive

How did Cc1ccc(C2CC(=O)Nc3cc4c(cc32)OCCO4)cc1 (centres undefined) do in these assays?
pS6 MEF inh: -16.8%; SKOV3 invasion: -5.7%; HTT-AS act: -25.7%; HTT prom inh: inconclusive; PMP22 txn: -26.8%; S16 F2sN tox: -4.0%

How did NC(=O)c1cccc2cn(-c3ccc([C@@H]4CCCNC4)cc3)nc12 do in these assays?
SKOV3 invasion: -9.3%; HTT-AS act: -1.3%; HTT prom inh: 11.6%
